Test results as given in PubChem BioAssay.
Active and inactive are the calls of the source.

Key:
[1] = small molecules captured by biotinylated probe aFSTL3 – biochemical, small-molecule microarray, fluorescence 635/667, stem cell growth factor project, primary screen (AID 1064); conditions: higher = more signal;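 also: measures binding of the biotinylated anti-FSTL3 antibody to printed compounds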
[2] = binders from COS7 lysate, DM2A8 probe, primary screen, torsin A project, cell lysate, small-molecule microarray, fluorescence 635/667 (AID 1065); conditions: higher = more signal, COS7 lysate expressing mutant human TOR1A
[3] = small molecules captured by biotinylated probe aFGF2 – biochemical, small-molecule microarray, fluorescence 635/667, stem cell growth factor project, primary screen (AID 1067); conditions: higher = more signal;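 also: measures binding of biotinylated aFGF2 protein to printed compounds on slides; z-score merges feature fluorescence and signal-to-noise across triplicate slides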
[4] = small molecules captured by biotinylated probe aFGF10 – biochemical, small-molecule microarray, fluorescence 635/667, stem cell growth factor project, primary screen (AID 1071); conditions: higher = more signal;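 also: score merges 667 nm spot intensity and signal to noise from triplicate slides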
[5] = molecular target: Neurogenic locus notch homolog protein 2 (Homo sapiens) (UniProt Q04721); experiment: small molecules binding Notch2 protein – biochemical, small-molecule microarray, 635 nm fluorescence, stem cell growth factors, primary screen (AID 1073); conditions: higher = more signal
Chain of Neurogenic locus notch homolog protein 2 (Homo sapiens) (Q04721 whole entry, looked up, canonical isoform): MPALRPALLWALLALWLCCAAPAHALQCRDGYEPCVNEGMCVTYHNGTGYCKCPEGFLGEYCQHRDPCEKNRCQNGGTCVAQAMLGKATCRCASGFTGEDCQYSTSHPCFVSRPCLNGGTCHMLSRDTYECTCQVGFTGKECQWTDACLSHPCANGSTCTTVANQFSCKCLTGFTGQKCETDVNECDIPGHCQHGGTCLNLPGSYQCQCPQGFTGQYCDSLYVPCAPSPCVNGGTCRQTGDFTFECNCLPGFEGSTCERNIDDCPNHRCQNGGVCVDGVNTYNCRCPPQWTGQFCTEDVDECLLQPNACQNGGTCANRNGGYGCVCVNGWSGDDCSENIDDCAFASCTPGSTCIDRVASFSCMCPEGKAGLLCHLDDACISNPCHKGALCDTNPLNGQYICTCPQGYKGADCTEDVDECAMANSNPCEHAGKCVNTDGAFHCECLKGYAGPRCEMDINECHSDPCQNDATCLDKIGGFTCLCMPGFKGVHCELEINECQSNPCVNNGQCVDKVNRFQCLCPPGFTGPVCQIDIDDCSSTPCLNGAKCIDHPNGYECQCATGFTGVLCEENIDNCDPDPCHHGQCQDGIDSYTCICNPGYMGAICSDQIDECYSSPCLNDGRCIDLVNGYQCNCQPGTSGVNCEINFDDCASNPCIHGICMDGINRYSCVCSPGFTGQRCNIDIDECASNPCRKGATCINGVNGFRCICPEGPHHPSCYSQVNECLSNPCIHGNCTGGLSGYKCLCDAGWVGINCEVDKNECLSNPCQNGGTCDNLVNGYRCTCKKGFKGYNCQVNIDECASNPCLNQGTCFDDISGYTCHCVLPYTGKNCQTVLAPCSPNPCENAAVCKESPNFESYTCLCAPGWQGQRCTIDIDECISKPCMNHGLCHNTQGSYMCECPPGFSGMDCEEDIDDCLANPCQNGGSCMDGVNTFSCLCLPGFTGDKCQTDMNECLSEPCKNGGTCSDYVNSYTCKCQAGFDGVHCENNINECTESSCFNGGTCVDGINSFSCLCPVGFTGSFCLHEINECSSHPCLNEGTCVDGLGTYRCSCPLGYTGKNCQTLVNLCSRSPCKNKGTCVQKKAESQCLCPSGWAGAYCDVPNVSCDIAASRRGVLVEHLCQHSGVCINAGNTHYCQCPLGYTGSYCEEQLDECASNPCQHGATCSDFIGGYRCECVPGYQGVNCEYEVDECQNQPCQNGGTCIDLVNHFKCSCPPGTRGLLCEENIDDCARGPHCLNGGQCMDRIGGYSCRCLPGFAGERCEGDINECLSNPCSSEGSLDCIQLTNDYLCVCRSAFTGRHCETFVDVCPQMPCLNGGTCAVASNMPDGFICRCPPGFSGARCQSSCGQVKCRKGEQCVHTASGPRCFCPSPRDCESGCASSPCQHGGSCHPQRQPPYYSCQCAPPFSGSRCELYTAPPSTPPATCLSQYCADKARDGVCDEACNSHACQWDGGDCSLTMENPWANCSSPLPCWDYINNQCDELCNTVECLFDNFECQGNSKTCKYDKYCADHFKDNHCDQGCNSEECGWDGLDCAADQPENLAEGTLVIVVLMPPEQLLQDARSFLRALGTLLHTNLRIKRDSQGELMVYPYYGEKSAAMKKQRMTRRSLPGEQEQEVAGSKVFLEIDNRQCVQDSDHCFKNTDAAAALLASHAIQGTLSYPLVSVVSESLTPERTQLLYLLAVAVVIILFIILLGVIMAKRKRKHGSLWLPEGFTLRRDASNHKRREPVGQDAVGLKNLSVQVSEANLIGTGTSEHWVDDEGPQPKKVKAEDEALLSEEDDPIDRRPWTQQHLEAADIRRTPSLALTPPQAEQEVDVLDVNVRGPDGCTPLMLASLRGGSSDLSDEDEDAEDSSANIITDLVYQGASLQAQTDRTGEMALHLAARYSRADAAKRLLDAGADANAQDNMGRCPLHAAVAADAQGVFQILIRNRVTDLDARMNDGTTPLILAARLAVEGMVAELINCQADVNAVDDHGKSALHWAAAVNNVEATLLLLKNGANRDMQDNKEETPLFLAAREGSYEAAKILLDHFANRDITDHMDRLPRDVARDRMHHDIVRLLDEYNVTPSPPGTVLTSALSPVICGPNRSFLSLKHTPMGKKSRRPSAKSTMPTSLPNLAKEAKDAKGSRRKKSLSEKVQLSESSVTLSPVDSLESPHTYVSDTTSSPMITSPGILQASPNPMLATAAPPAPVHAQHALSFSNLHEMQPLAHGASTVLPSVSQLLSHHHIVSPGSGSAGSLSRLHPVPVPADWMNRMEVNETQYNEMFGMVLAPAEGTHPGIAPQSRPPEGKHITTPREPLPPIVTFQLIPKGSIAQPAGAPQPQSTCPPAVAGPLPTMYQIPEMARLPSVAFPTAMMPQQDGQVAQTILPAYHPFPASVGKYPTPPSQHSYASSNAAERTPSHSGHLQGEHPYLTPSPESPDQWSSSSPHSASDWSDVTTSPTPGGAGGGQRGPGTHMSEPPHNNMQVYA

[6] = molecular target: Pro-neuregulin-1, membrane-bound isoform (Homo sapiens) (UniProt Q02297); experiment: small molecules binding neuregulin-1 protein – biochemical, small-molecule microarray, fluorescence 635/667, psychiatric disease protein project, primary screen (AID 1075); conditions: NRG1 binding, 635 nm fluorescence, higher = more signal;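 also: score combines 667 nm spot fluorescence with signal to noise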
Chain of Pro-neuregulin-1, membrane-bound isoform (Homo sapiens) (Q02297 whole entry, looked up, the tested form may be a part, canonical isoform): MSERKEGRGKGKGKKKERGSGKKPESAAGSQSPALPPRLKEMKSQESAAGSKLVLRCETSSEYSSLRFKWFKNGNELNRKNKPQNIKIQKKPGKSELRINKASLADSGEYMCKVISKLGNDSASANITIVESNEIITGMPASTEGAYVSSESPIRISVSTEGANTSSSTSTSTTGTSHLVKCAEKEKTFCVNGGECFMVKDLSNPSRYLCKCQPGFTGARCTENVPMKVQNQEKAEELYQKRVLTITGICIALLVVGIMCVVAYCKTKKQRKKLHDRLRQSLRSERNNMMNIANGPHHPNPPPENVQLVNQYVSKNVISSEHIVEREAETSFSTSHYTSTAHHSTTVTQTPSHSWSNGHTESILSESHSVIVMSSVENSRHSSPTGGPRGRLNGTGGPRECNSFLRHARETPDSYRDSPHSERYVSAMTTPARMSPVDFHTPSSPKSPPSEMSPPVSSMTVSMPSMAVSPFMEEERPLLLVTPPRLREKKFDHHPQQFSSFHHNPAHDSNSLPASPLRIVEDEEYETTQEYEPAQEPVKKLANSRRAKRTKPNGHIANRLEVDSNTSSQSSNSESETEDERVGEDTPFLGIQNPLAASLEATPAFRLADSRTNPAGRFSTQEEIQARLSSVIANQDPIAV

[7] = tested on: Neuregulin-1 EGF-like domain; experiment: small molecules binding NRG1 EGF domain – biochemical, small-molecule microarray, 635 nm fluorescence, primary screen (AID 1081); conditions: higher = more signal;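 also: binding of the protein to compounds printed on small-molecule microarray slides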
[8] = FRG1 expression reporter modulators in myotubes – cell-based, C2C12 myotubes, firefly/Renilla luciferase, luminescence, FRG1 inhibition for FSHD, primary screen (AID 1084); conditions: FRG1 promoter luciferase, higher = more signal, called active from +8 up or from −8 down
[9] = small molecules captured by biotinylated probe aFST – biochemical, small-molecule microarray, fluorescence 635/667, stem cell growth factor project, primary screen (AID 1086); conditions: higher = more signal;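 also: score merges 667 nm fluorescence with signal-to-noise of each printed compound spot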
[10] = binders of probe aHhip on microarray, primary screen, stem cell growth factor project, biochemical, small-molecule microarray, fluorescence 635/667 (AID 1087); conditions: higher = more signal;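 also: score merges spot fluorescence at 667nm with spot signal to noise ratio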
[11] = tested on: PRMT1 (protein arginine N-methyltransferase 1); experiment: small molecules binding arginine methyltransferase PRMT1 – biochemical, small-molecule microarray, 635 nm fluorescence, primary screen (AID 1088); conditions: higher = more signal;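 also: binding of Prmt1 protein to compounds spotted on small-molecule microarray slides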
[12] = growth effects on S. cerevisiae YJM789 – YJM789 clinical isolate, OD600, 24 h, basal, primary screen (AID 1089); conditions: higher = more signal, called active from +8 up or from −8 down;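 also: growth of clinical yeast isolate S. cerevisiae YJM 789 seeded 1000 cells per well; test concentration not given here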
[13] = S. pombe growth modifiers, basal conditions – strain 972, OD600, 24 h, no modulator, primary screen (AID 1090);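 also: basal condition with compound alone and no growth modifier present; test concentration not given here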; conditions: S. pombe 972 growth, higher = more signal, called active from +8 up or from −8 down
[14] = budding yeast growth modifiers under rapamycin – strain BY4716, OD600, 96 h, primary screen (AID 1091); also: test concentration not given here; conditions: S. cerevisiae BY4716 + rapamycin, higher = more signal, called active from +8 up or from −8 down
[15] = molecular target: Torsin-1A-interacting protein 2 (Homo sapiens) (UniProt Q8NFQ8); experiment: small molecules binding lysate-expressed LULL1 – cell lysate, human LULL1 lysate, 635/667 nm fluorescence, primary screen (AID 1092); conditions: small-molecule microarray, hLULL1 lysate binding, 635 nm fluorescence; higher = more signal;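 also: probe is lysate of COS7 cells overexpressing human LULL1; score merges per-feature 667 nm fluorescence with signal-to-noise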
Chain of Torsin-1A-interacting protein 2 (Homo sapiens) (Q8NFQ8 whole entry, looked up): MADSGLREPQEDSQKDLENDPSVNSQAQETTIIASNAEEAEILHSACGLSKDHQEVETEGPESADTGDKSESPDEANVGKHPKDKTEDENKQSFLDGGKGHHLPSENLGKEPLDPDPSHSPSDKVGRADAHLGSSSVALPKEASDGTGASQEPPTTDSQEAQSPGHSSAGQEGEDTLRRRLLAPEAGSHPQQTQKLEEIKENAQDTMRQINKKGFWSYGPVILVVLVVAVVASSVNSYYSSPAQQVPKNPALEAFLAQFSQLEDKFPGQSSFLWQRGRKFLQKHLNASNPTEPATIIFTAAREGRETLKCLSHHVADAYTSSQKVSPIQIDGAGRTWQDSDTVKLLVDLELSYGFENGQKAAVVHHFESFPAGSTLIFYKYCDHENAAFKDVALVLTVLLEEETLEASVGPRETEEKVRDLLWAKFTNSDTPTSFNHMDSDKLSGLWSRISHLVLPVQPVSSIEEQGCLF

[16] = optical density change of DRC41 E. coli – strain DRC41, OD650, 24 h, E. coli filamentation project, primary screen (AID 1093);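 also: MC1000 strain lacking acrAB efflux and sulA so SOS filamentation is blocked; test concentration not given here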; conditions: E. coli DRC41 growth, higher = more signal, called active from +8 up or from −8 down
[17] = probe aLefty2 binding to arrayed compounds – biochemical, biotinylated probe, 635/667 nm fluorescence, primary screen (AID 1094); conditions: small-molecule microarray, higher = more signal;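 also: score merges spot fluorescence near 667 nm with spot signal-to-noise ratio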
[18] = tested on: Noggin (protein binding on small-molecule microarray); experiment: small molecules binding Noggin protein – biochemical, 635/667 nm fluorescence, primary screen (AID 1095); conditions: 635 nm fluorescence, higher = more signal;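 also: score merges 667 nm feature fluorescence with signal to noise over triplicate slides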
[19] = molecular target: Neurogenic locus notch homolog protein 3 (Homo sapiens) (UniProt Q9UM47); experiment: small molecules binding NOTCH3 protein – biochemical, 635/667 nm fluorescence, primary screen (AID 1096); conditions: small-molecule microarray, 635 nm fluorescence, higher = more signal
[20] = probe aEGFR binding to arrayed compounds – biochemical, biotinylated probe, 635/667 nm fluorescence, primary screen (AID 1097); conditions: small-molecule microarray, higher = more signal;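 also: probe is a biotinylated anti-EGFR antibody binding compounds printed on slides; score combines fluorescence near 667 nm and signal to noise of each spot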

| SMILES | composite z-score [1] | composite z-score [2] | composite z-score [3] | composite z-score [4] | composite z-score [5] | composite z-score [6] | composite z-score [7] | z-score [8] | composite z-score [9] | composite z-score [10] | composite z-score [11] | z-score [12] | z-score [13] | z-score [14] | composite z-score [15] | z-score [16] | composite z-score [17] | composite z-score [18] | composite z-score [19] | composite z-score [20] |
| --- | --- | --- | --- | --- | --- | --- | --- | --- | --- | --- | --- | --- | --- | --- | --- | --- | --- | --- | --- | --- |
| COCCOC(=O)N1C(=O)[C@@]2(c3cc(C#CCCO)ccc31)[C@H](c1ccc(O)cc1)N1[C@H](c3ccccc3)[C@H](c3ccccc3)OC(=O)[C@H]1[C@@H]2C(=O)N1CCc2cc(OC)c(OC)cc2C1 | 0.0104 | 0.366 | -0.0004 | 0.525 | 1.36 | 1.04 | 1.32 | -0.994 (inactive) | 0.411 | -0.271 | 1.52 | 0.47 (inactive) | 0.511 (inactive) | 1.23 (inactive) | 2.45 | -0.617 (inactive) | -0.0616 | 1.55 | 1.06 | 0.122 |
| C=CC[C@]1(C(=O)N(C)C)COC(c2ccc(OCCCO)cc2)=N1 | 1.11 | 2.23 | 0.23 | 0.744 | 0.221 | 1.83 | 1.42 | 0.233 (inactive) | 0.459 | 0.0373 | 1.36 | 0.0794 (inactive) | -2.04 (inactive) | -0.95 (inactive) | 2.75 | -1.46 (inactive) | 0.804 | -0.39 | -0.338 | 0.367 |
| CC(C)CNC(=O)[C@@H]1c2ccccc2C(=O)N(CC23CC4CC(CC(C4)C2)C3)[C@H]1c1ccc(CO)cc1 | -0.146 | 0.0614 | -0.0056 | 0.205 | 0.632 | 0.792 | 0.99 | -1.49 (inactive) | 0.507 | -0.115 | 0.797 | -0.998 (inactive) | -1.88 (inactive) | -0.243 (inactive) | 2.69 | -0.109 (inactive) | -0.121 | 0.264 | 0.953 | -0.146 |
| C/C=C/CN(C(=O)C#Cc1ccccc1)[C@H](CO[Si](C)(C)C(C)(C)C)c1ccccc1 | 0.15 | 0.183 | -0.237 | -0.77 | -1.58 | -0.339 | -0.164 | -3.24 (inactive) | -0.967 | -0.435 | 0.437 | -0.185 (inactive) | -0.463 (inactive) | -0.177 (inactive) | 0.571 | 2.76 (inactive) | -0.192 | -1.01 | -1.35 | -0.595 |
| [N-]=[N+]=NCc1ccccc1[C@@H]1OC(c2ccc(OCCCO)cc2)=N[C@]1(Cc1ccccc1)C(=O)NCc1ccccc1 | -0.158 | -0.649 | 0.227 | 0.22 | 1.3 | 1.56 | 0.744 | -2.16 (inactive) | 0.846 | 0.0373 | 0.872 | 1.26 (inactive) | 0.8 (inactive) | 8.96 (active) | 3.12 | 0.615 (inactive) | 0.239 | -0.0171 | 0.672 | -0.117 |
| COc1ccc(CC[C@H](O)c2cccc(OCC(=O)OC(C)(C)C)c2)cc1 | -0.386 | 1.08 | 0.106 | 0.359 | 0.966 | 0.576 | 0.977 | -0.0488 (inactive) | 0.736 | 0.136 | 1.55 | -2.98 (inactive) | -3.06 (inactive) | 28.1 (active) | 2.12 | 0.362 (inactive) | 0.165 | 0.956 | 1.09 | 0.0656 |
| C=CCC(OC(C)=O)[C@@H]1[C@@H](N(Cc2ccc(-c3cccc(C(F)(F)F)c3)o2)C(=O)c2cccc3ccccc23)c2cc(OCCCO)ccc2N1C(=O)c1ccc2ccccc2n1 (stereo not given in full) | 0.672 | 0.584 | -0.0242 | 0.232 | -0.381 | 0.0262 | -0.393 | -0.147 (inactive) | -0.111 | 0.185 | 0.24 | 0.75 (inactive) | 0.835 (inactive) | 0.356 (inactive) | -0.039 | -0.746 (inactive) | -0.0209 | -0.029 | -0.684 | -0.132 |
| CO[C@H]1O[C@H](CO)[C@@H](OC(=O)Nc2ccc3c(c2)OCO3)[C@@H]2OC(=O)[C@@H](Cc3ccccc3)C/C=C/C[C@H](Cc3ccccc3)C(=O)O[C@@H]12 | -0.276 | -0.0172 | 0.0631 | 0.984 | 1.12 | 0.995 | 0.976 | -0.277 (inactive) | 0.508 | 0.0373 | 1.48 | 1.17 (inactive) | 0.78 (inactive) | 2.27 (inactive) | 1.29 | 0.156 (inactive) | -0.0562 | 0.566 | 0.887 | 0.0528 |
| C[C@H]1C2[C@H](Cc3ccccc3)NC(=O)[C@]23C(=O)NCC(=O)N2CCC[C@H]2C(=O)NC/C=C\C/C=C/C3[C@@H]2O[C@]12C (stereo not given in full) | -0.376 | 0.171 | -0.087 | 0.557 | 0.726 | -0.139 | -0.0828 | 0.276 (inactive) | -0.274 | 0.123 | -0.115 | -0.479 (inactive) | -0.186 (inactive) | -0.406 (inactive) | -0.691 | 0.924 (inactive) | -0.161 | -0.102 | 0.105 | -0.0531 |
| CC(C)[Si](C#CCCCC#N)(O[C@H](c1ccccc1)c1cn([C@H](C)c2ccccc2)nn1)C(C)C | -0.207 | 0.268 | -0.0538 | 0.505 | 0.792 | 0.816 | 0.726 | -2.24 (inactive) | 0.612 | -0.214 | 1.48 | -0.766 (inactive) | -0.415 (inactive) | -3.12 (inactive) | 0.76 | 0.674 (inactive) | 0.064 | 1.08 | 1.1 | -0.152 |
